Data as given in PubChem BioAssay AID1159580 (chemical genetic matrix, 2015).
Where “and” joins values, the source holds several entries; their conditions need not be identical. Equal entries are not always repeated. The campaign covered roughly 5,500 compounds. About 2,000 (36%) were called active. Not shown: some 18% with an inconclusive outcome. Cut-off read from the data, not from the text of the source: active = normalized growth mostly below about 0.91 (no sharp cut-off); inconclusive = no clear call, values can overlap the other calls; inactive = mostly above about 0.92. Some of the results follow.

Assay: chemical genetic growth profiling, strain panel (AID 1159580);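 note: tested at 20 µM; growth read once vehicle control cultures reached saturation at 30 °C; 1 = growth at the plate median or of vehicle wells; lower values mean less growth of the strain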
Conditions: S. cerevisiae deletion strains, growth OD

Measured: normalized growth

O=C(O)c1ccccc1OP(=O)(O)O
inactive: locus YAL021C, strain ccr4, stronger effect = lower value 0.962 | locus YAL026C, strain drs2, stronger effect = lower value 1.01 | locus YAL030W, strain snc1, stronger effect = lower value 1 | locus YBL061C, strain skt5, stronger effect = lower value 1.01 | locus YBR009C, strain hhf1, stronger effect = lower value 1.03 | locus YBR021W, strain FUR4, stronger effect = lower value 1.01 | locus YBR023C, strain chs3, stronger effect = lower value 1.01 | locus YBR171W, strain sec66, stronger effect = lower value 1.01 | locus YBR229C, strain ROT2, stronger effect = lower value 1.01 | locus YBR231C, strain swc5, stronger effect = lower value 1.02 | locus YBR279W, strain paf1, stronger effect = lower value 1 | locus YCL011C, strain gbp2, stronger effect = lower value 1.01 | locus YCL016C, strain dcc1, stronger effect = lower value 1 | locus YCL029C, strain bik1, stronger effect = lower value 0.994 | locus YCL061C, strain MRC1, stronger effect = lower value 1 | locus YCL069W, strain vba3, stronger effect = lower value 0.997 | locus YCR088W, strain abp1, stronger effect = lower value 1.01 | locus YDL005C, strain med2, stronger effect = lower value 1 | locus YDL035C, strain GPR1, stronger effect = lower value 1.01 | locus YDL040C, strain nat1, stronger effect = lower value 0.996 | locus YDL074C, strain BRE1, stronger effect = lower value 1.02 | locus YDL101C, strain DUN1, stronger effect = lower value 1.02 | locus YDL134C, strain PPH21, stronger effect = lower value 1.02 | locus YDL185W, strain tfp1, stronger effect = lower value 0.976 | locus YDL192W, strain arf1, stronger effect = lower value 0.989 | locus YDR001C, strain nth1, stronger effect = lower value 0.993 | locus YDR069C, strain doa4, stronger effect = lower value 1.02 | locus YDR101C, strain arx1, stronger effect = lower value 1.01 | locus YDR137W, strain rgp1, stronger effect = lower value 0.987 | locus YDR150W, strain NUM1, stronger effect = lower value 1.01 | locus YDR159W, strain sac3, stronger effect = lower value 1.02 | locus YDR162C, strain NBP2, stronger effect = lower value 1.02 | locus YDR195W, strain ref2 1.01 | locus YDR297W, strain sur2, stronger effect = lower value 1 | locus YDR318W, strain mcm21, stronger effect = lower value 0.992 | locus YDR334W, strain swr1, stronger effect = lower value 1 | locus YDR335W, strain msn5, stronger effect = lower value 1.01 | locus YDR388W, stronger effect = lower value 0.987 | locus YDR392W, strain spt3, stronger effect = lower value 0.979 | locus YDR502C, strain sam2, stronger effect = lower value 0.994 | locus YEL003W, strain gim4, stronger effect = lower value 1.01 | locus YEL037C, strain rad23, stronger effect = lower value 0.997 | locus YEL061C, strain CIN8 (second series), stronger effect = lower value 1.01 | locus YEL061C, strain CIN8, stronger effect = lower value 1.01 | locus YER015W, strain faa2, stronger effect = lower value 1.01 | locus YER016W, strain bim1, stronger effect = lower value 1 | locus YER110C, stronger effect = lower value 0.992 | locus YER111C, strain swi4, stronger effect = lower value 1.01 | locus YER155C, strain BEM2 (second series), stronger effect = lower value 1.05 | locus YER155C, strain BEM2, stronger effect = lower value 1.01 | locus YER167W, strain BCK2, stronger effect = lower value 1.01 | locus YFR010W, strain ubp6, stronger effect = lower value 1.03 | locus YGL078C, strain dbp3, stronger effect = lower value 0.997 | locus YGL086W, strain mad1, stronger effect = lower value 0.996 | locus YGL167C, strain pmr1, stronger effect = lower value 1.01 | locus YGL173C, strain kem1, stronger effect = lower value 1.01 | locus YGL227W, strain vid30, stronger effect = lower value 1.01 | locus YGL240W, strain doc1, stronger effect = lower value 1.02 | locus YGL248W, strain PDE1, stronger effect = lower value 1.02 | locus YGL253W, strain hxk2, stronger effect = lower value 1.04 | locus YGR135W, strain pre9, stronger effect = lower value 0.988 | locus YGR252W, strain gcn5, stronger effect = lower value 0.97 | locus YHR013C, strain ard1, stronger effect = lower value 0.997 | locus YHR027C, strain rpn1, stronger effect = lower value 1 | locus YHR030C, strain SLT2, stronger effect = lower value 1.01 and 0.96 | locus YHR079C, strain IRE1 (second series), stronger effect = lower value 0.996 | locus YHR079C, strain IRE1, stronger effect = lower value 0.95 | locus YHR094C, strain hxt1, stronger effect = lower value 0.991 | locus YHR129C, strain ARP1, stronger effect = lower value 1.01 | locus YHR142W, strain chs7, stronger effect = lower value 0.958 | locus YHR200W, strain rpn10, stronger effect = lower value 0.995 | locus YIL066C, strain RNR3, stronger effect = lower value 1.02 | locus YIL073C, strain SPO22, stronger effect = lower value 0.999 | locus YIL125W, strain kgd1, stronger effect = lower value 0.987 | locus YIR030C, strain dcg1, stronger effect = lower value 0.995 | locus YJL092W, strain hpr5, stronger effect = lower value 1 | locus YJL095W, strain BCK1 (second series), stronger effect = lower value 1 | locus YJL095W, strain BCK1, stronger effect = lower value 1.03 and 0.973 | locus YJL115W, strain asf1, stronger effect = lower value 0.99 | locus YJL129C, strain trk1, stronger effect = lower value 1 | locus YJL134W, strain LCB3, stronger effect = lower value 1 | locus YJL154C, strain vps35, stronger effect = lower value 0.996 | locus YJL164C, strain tpk1, stronger effect = lower value 0.981 | locus YJL166W, strain qcr8, stronger effect = lower value 1.01 | locus YJL168C, strain set2, stronger effect = lower value 0.986 | locus YJL187C, strain SWE1 (second series), stronger effect = lower value 1.02 | locus YJL187C, strain SWE1, stronger effect = lower value 0.997 | locus YJR043C, strain POL32, stronger effect = lower value 1.01
